The source of these data is PubChem BioAssay (Tox21).

The target in assay [1] is Thyrotropin-releasing hormone receptor (Homo sapiens) (UniProt P34981). In words: qHTS assay to identify small molecule agonists of the thyrotropin-releasing hormone receptor (TRHR) signaling pathway (AID 1346891; calls by dose curve; note: series mostly up to about 58 µM). Put shortly: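 TRHR-expressing HEK293 cells were plated 18 h at 37 °C/5% CO2, loaded with calcium dye 2 h at 37 °C, then given compound in DMSO; fluorescence was read kinetically for 3 min at 1 s intervals.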
Chain of Thyrotropin-releasing hormone receptor (Homo sapiens) (P34981 whole entry, looked up): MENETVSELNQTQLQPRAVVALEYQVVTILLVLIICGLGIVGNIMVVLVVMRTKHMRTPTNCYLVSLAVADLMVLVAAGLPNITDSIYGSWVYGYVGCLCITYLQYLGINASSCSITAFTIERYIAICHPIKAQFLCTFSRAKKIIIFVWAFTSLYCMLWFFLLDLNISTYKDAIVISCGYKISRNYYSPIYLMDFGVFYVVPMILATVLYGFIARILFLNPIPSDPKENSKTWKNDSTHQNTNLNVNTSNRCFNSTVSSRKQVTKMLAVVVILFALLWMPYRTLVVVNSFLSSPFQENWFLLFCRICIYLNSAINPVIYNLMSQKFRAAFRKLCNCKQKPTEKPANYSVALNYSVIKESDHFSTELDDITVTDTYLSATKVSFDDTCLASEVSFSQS
A general note: In qHTS, concentration-response curves come from the screen itself.

Assay [2] can be described thus: Human pregnane X receptor (PXR) small molecule agonists, qHTS cell viability counter screen (AID 1346977). Note: nearly all actives have a fitted effect of over 50% in size. An outline of the steps:
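PXR-Luc HepG2 cells in medium with 5% charcoal-stripped FBS were pre-incubated 5hr, then exposed to compounds for 24hr at 37C. Viability was read in the same wells by CellTiter-Fluor fluorescence, reagent added after 23hr with a 1hr incubation.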

Assay [3] can be described thus: Caspase-3/7 induction in HepG2 cells by small molecules, qHTS assay (AID 1346978). Note: nearly all actives have a fitted effect of over 15% in size. An outline of the steps:
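Caspase-3/7 induction was measured by Caspase-Glo 3/7 luminescence (30 min, room temperature) after a 17 hr compound exposure of wild-type HepG2 cells seeded at 2,000 per well and pre-incubated 5 hr.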

A short description of assay [4]: Caspase-3/7 induction in CHO-K1 cells by small molecules, qHTS cell viability counter screen (AID 1346979). Note: nearly all actives have a fitted effect of over 35% in size. Put shortly: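 Wild-type CHO-K1 cells were seeded at 1,500 per well, rested 5hr at 37 C, then exposed to compounds in DMSO. After 16hr, CellTiter-Fluor reagent was added and fluorescence read 1hr later as the viability measure.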
Assay [5] in a line: Caspase-3/7 induction in CHO-K1 cells by small molecules, qHTS assay (AID 1346980). Note: nearly all actives have a fitted effect of over 15% in size. Put shortly: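 Luminescent Caspase-Glo 3/7 read (30min, room temperature) quantified apoptosis induction. Cells were wild-type CHO-K1, treated with compound for 17hr at 37 C and 5% CO2.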
Assay [6] in a line: Caspase-3/7 induction in HepG2 cells by small molecules, qHTS cell viability counter screen (AID 1346981). Note: series mostly up to about 92 µM; nearly all actives have a fitted effect of over 30% in size. An outline of the steps: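 Multiplexed with the caspase-3/7 assay: HepG2 cells, 16 hr compound treatment, CellTiter-Fluor viability detection by fluorescence.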
The target in assay [7] is Nuclear receptor subfamily 1 group I member 2 (Homo sapiens) (UniProt O75469). In words: Human pregnane X receptor (PXR) small molecule agonists, qHTS assay (AID 1346982). Note: nearly all actives have a fitted effect of over 35% in size. An outline of the steps: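 We seeded PXR-Luc HepG2 cells in assay medium containing 5% charcoal-stripped FBS, added compounds 5 hr later, incubated 24 hr, and read luminescence with ONE-Glo reagent.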
Chain of Nuclear receptor subfamily 1 group I member 2 (Homo sapiens) (O75469 whole entry, looked up): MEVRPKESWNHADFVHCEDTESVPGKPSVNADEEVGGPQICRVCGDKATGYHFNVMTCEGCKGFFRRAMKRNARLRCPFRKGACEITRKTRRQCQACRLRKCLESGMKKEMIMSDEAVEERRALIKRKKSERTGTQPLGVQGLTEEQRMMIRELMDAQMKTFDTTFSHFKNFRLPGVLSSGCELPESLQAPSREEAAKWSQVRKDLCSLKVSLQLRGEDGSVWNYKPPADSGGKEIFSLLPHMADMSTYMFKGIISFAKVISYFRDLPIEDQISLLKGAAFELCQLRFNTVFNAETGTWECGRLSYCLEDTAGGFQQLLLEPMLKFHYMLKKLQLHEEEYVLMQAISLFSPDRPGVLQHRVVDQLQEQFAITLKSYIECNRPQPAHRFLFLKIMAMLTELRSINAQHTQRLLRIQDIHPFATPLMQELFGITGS

In assay [8] the target is Cytochrome P450 2D6 (Homo sapiens) (UniProt P10635). In words: Cytochrome P450 Family 2 Subfamily D Member 6 (CYP2D6) small molecule antagonists: luciferase reporter qHTS assay (AID 1671196). For activity change, negative = inhibition: series mostly up to about 120 µM. Note: nearly all actives have a fitted effect of over 50% in size. Note: potency is the fitted concentration of half-maximal effect. Put shortly: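 Luminescence (RLU), read 20 min after detection reagent, indicated CYP2D6 conversion of proluciferin to luciferin during a 1 h NADPH-dependent reaction at room temperature.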
Chain of Cytochrome P450 2D6 (Homo sapiens) (P10635 whole entry, looked up): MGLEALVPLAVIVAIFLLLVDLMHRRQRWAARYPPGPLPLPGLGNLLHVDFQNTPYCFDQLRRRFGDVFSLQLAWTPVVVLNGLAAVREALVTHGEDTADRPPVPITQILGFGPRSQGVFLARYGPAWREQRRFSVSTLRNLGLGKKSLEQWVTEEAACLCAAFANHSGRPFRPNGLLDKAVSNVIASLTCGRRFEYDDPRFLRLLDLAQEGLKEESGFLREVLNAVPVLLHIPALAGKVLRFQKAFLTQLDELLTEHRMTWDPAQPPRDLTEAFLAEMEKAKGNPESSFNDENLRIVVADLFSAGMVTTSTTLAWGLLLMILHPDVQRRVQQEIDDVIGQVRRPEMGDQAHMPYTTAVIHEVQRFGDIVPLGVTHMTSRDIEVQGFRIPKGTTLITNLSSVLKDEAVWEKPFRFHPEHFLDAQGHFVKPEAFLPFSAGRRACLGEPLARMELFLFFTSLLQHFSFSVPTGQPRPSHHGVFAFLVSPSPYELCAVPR
For orientation: Reporter assays use an easily measured gene product as a stand-in for the process of interest.

In assay [9] the target is Cytochrome P450 2C19 (Homo sapiens) (UniProt P33261). The assay can be described thus: Cytochrome P450 Family 2 Subfamily C Member 19 (CYP2C19) small molecule antagonists: luciferase reporter qHTS assay (AID 1671197). Note: series mostly up to about 120 µM; nearly all actives have a fitted effect of over 65% in size. An outline of the steps: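 Luminescent readout of CYP2C19 activity: luciferin product detected 20 min after adding detection reagent. Before that, compound and enzyme-substrate mix preincubated 10 min at room temperature; NADPH-regenerating system started a 1 h, 37C reaction. Ketoconazole as positive control.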
Chain of Cytochrome P450 2C19 (Homo sapiens) (P33261 whole entry, looked up): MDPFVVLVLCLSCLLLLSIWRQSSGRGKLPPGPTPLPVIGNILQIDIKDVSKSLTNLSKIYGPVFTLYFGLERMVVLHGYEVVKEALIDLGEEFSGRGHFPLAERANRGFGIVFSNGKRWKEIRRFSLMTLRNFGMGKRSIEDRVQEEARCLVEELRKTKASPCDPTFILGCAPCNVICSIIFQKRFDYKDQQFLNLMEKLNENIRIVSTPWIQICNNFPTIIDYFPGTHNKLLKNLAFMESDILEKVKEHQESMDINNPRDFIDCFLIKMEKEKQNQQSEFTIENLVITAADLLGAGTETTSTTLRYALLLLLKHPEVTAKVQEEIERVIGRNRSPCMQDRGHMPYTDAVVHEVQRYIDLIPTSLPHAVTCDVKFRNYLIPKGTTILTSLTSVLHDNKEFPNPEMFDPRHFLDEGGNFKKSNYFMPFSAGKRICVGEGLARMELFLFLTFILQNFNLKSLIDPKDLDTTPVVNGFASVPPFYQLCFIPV

In assay [10] the target is Cytochrome P450 2C9 (Homo sapiens) (UniProt P11712). In words: Cytochrome P450 Family 2 Subfamily C Member 9 (CYP2C9) small molecule antagonists: luciferase reporter qHTS assay (AID 1671198). For activity change, negative = inhibition: series mostly up to about 120 µM. Note: nearly all actives have a fitted effect of over 50% in size. Note: potency is the fitted concentration of half-maximal effect. An outline of the steps:
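Enzyme-substrate mix preincubated with compound 10 min at room temperature; reaction started with NADPH regeneration solution, 1 h 37C. Luminescent luciferin product read after 20 min detection reagent.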

Assay [11] has as its target Voltage-gated inwardly rectifying potassium channel KCNH2 (Homo sapiens) (UniProt Q12809). In words: Human Ether-a-go-go-Related Gene (hERG) channel small molecule antagonists: fluorescence cell-based qHTS assay (AID 1671200).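 For activity change, negative = inhibition: hERG-expressing U2OS cells given a thallium stimulus after FluxOR II dye loading; series mostly up to about 77 µM.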 Note: nearly all actives have a fitted effect of over 50% in size. Note: potency is the fitted concentration of half-maximal effect. Put shortly:
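U2OS cells expressing the channel were plated at 1000 cells/well, incubated overnight at 37 C, then loaded with FluxOR II thallium-sensitive dye for 1 h at room temperature in the dark, with a further 10 min at room temperature before stimulation.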
A general note: hERG is a cardiac potassium channel; its block is linked to QT prolongation.

The target in assay [12] is Cytochrome P450 3A4 (Homo sapiens) (UniProt P08684). In words: Cytochrome P450 Family 3 Subfamily A Member 4 (CYP3A4) small molecule antagonists: luciferase reporter qHTS assay (AID 1671201). For activity change, negative = inhibition: series mostly up to about 120 µM. Note: nearly all actives have a fitted effect of over 50% in size. Note: potency is the fitted concentration of half-maximal effect. An outline of the steps: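 P450-Glo CYP3A4 system with proluciferin substrate; compounds preincubated 10 min RT with enzyme-substrate mix, then NADPH regeneration added for 1 h RT. Detection reagent 20 min, luminescence read as relative luminescence units.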
Chain of Cytochrome P450 3A4 (Homo sapiens) (P08684 whole entry, looked up): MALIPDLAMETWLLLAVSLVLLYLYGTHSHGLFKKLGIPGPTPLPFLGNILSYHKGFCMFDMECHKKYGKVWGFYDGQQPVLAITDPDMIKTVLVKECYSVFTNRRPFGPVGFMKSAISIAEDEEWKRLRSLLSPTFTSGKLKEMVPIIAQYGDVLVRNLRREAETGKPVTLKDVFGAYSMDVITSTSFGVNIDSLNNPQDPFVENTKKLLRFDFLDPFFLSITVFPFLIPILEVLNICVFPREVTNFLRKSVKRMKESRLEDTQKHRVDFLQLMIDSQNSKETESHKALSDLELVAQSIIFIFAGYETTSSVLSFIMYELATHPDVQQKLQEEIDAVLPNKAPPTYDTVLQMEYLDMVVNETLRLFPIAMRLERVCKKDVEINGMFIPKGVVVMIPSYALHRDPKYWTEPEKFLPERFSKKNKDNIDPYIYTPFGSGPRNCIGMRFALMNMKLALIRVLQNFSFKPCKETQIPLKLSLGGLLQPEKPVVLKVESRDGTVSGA

For assay [13], the target named is Nuclear receptor subfamily 1 group I member 2 (Rattus norvegicus) (UniProt Q9R1A7). The assay can be described thus: Rat pregnane X receptor (rPXR) activation by small molecules, qHTS assay (AID 1346983). Note: nearly all actives have a fitted effect of over 20% in size. The settings on record: rPXR luciferase reporter cells, One-Glo luminescence, 24 h; max activation: stronger effect = higher value. Put shortly:
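Luminescent readout (One-Glo luciferase, 30 min room temperature) followed 24 hr compound treatment at 37 C of rPXR cells plated 2,000 per well and preincubated 5hr; qHTS format with compounds delivered in DMSO.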

Assay [14] has as its target Nuclear receptor subfamily 1 group I member 2 (Homo sapiens) (UniProt O75469). The assay can be described thus: CYP3A4 induction through human pregnane X receptor (PXR) by small molecules, qHTS assay (AID 1346984). Note: nearly all actives have a fitted effect of over 40% in size. An outline of the steps:
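qHTS, concentration-response format: HepG2 DPX-2 line, PXR/CYP3A4-luc. Exposure 24 h, 37C. Substrate Luciferin-IPA 3uM final, 3 h. Detection One-Glo, 30 min RT.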

For assay [15] the target is unchanged. In words: Human pregnane X receptor (PXR) activation by small molecules, qHTS assay (AID 1346985). Note: nearly all actives have a fitted effect of over 40% in size. Note: potency is the fitted concentration of half-maximal effect. Put shortly:
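DPX-2 cells (HepG2 co-transfected with a PXR response element and a CYP3A4-promoter luciferase construct) were seeded at 2,000 per well, rested 5 hr at 37C, then exposed to DMSO-dissolved compounds for 24 hr. Activation was read as luciferase luminescence.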

Assay [16] addresses Cytochrome P450 1A2 (Homo sapiens) (UniProt P05177). The assay can be described thus: Cytochrome P450 Family 1 Subfamily A Member 2 (CYP1A2) small molecule antagonists: luciferase reporter qHTS assay (AID 1671199). An outline of the steps:
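CYP1A2 turnover of a luminogenic substrate was quantified after 1 h with NADPH regeneration at room temperature. Furafylline served as positive control.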

Unmarked numbers belong to inactive results. Inconclusive results are not listed. Activity calls are given as the source filed them. Unless noted, calls come from the whole dose curve; as a rule, active = well fitted curve in the direction sought with a large enough effect in the repeat runs; inconclusive = weak or mixed curves; inactive = no such curve, though single readings can be large; an effect the other way counts as inactive or inconclusive.
% is set by controls: 0 for no effect and ±100 for the full control effect.

Chain of Cytochrome P450 2C9 (Homo sapiens) (P11712 whole entry, looked up): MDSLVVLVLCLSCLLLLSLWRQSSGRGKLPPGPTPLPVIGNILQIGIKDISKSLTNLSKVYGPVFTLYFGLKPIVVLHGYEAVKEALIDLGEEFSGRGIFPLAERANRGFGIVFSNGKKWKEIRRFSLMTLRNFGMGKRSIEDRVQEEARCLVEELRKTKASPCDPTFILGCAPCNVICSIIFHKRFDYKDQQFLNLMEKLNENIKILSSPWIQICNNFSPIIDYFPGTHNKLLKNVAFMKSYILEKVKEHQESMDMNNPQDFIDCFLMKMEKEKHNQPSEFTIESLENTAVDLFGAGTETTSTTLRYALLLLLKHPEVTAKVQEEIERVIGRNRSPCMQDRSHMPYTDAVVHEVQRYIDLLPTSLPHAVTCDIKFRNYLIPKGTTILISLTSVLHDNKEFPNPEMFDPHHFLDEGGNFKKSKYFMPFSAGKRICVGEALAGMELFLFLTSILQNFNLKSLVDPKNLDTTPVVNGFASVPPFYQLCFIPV
Chain of Cytochrome P450 1A2 (Homo sapiens) (P05177 whole entry, looked up): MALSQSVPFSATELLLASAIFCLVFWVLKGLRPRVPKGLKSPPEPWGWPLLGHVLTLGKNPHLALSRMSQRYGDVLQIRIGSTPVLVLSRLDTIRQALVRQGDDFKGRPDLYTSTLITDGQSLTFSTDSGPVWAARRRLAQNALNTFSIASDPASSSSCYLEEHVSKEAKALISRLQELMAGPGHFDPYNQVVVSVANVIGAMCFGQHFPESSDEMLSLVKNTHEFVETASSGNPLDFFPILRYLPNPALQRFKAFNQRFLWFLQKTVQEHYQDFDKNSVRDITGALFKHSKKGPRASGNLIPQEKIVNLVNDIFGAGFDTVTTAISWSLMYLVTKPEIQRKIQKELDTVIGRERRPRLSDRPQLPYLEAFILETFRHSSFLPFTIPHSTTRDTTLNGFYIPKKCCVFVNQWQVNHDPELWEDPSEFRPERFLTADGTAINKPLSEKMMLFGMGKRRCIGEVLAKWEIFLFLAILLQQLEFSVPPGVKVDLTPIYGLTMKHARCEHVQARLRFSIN
Chain of Voltage-gated inwardly rectifying potassium channel KCNH2 (Homo sapiens) (Q12809 whole entry, looked up): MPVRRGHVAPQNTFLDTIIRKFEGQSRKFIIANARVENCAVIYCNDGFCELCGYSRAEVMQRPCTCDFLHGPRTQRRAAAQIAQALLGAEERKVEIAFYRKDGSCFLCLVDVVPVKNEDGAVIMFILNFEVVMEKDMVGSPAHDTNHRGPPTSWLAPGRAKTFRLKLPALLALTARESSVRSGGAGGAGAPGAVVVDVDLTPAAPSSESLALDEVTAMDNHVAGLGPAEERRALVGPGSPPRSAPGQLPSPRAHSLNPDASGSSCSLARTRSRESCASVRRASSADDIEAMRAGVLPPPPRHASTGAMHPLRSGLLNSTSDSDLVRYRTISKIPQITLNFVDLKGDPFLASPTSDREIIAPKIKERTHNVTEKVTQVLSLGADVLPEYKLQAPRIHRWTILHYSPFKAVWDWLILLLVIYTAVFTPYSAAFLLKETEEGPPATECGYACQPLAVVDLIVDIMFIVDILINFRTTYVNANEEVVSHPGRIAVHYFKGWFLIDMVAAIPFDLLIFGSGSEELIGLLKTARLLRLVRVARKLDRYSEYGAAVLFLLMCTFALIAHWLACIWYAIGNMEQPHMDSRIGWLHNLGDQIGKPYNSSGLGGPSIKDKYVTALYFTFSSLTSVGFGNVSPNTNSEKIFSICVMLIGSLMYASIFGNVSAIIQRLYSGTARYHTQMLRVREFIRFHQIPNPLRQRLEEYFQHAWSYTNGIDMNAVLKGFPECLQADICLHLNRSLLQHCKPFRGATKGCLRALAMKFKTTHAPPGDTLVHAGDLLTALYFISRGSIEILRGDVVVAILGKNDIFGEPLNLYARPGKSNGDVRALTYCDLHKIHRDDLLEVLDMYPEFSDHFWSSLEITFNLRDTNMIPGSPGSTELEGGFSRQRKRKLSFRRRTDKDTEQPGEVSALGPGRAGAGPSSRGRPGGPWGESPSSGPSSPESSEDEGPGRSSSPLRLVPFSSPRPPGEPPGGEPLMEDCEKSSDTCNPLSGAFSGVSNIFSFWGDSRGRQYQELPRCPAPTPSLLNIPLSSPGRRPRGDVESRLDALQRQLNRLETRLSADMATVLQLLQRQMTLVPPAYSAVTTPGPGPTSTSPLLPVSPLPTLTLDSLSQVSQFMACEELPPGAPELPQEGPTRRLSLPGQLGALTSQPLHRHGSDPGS
Chain of Nuclear receptor subfamily 1 group I member 2 (Rattus norvegicus) (Q9R1A7 whole entry, looked up): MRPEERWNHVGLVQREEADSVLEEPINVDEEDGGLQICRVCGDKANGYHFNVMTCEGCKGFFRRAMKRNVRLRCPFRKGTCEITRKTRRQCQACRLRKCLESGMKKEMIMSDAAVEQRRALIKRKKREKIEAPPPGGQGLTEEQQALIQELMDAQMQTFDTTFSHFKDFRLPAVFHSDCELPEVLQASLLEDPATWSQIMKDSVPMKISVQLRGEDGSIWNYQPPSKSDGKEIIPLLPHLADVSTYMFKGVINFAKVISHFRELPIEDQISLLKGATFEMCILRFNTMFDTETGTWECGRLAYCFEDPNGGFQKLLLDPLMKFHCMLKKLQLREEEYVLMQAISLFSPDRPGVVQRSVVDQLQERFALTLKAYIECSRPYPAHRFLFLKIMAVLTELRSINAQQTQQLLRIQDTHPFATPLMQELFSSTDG

Turning to `CC(C)CCCC(C)NCCC(C)C` (stereo not drawn), the call in assay [1], in assay [3], in assay [5] and in assay [6] was inactive. Further, the Potency entry in assay [2], in [4], in assay [7], in [9], in [10] and in assay [11] was “inactive” each time. In addition, the Potency result in assay [12] is “inactive”. Further, in assay [8], the Potency was 1.23 µM (active).
Consider `COC(=O)[C@H]1[C@H]2C[C@@H]3c4[nH]c5cc(OC)ccc5c4CCN3C[C@H]2C[C@@H](OC(=O)COc2ccc(OC)cc2)[C@@H]1OC`, for which the outcome in assay [1], in assay [3], in [5] and in assay [6] was inactive. In addition, the Potency result in [2], in [4], in assay [7] and in [14] was “inactive” in each case. The max activation in assay [13] is -1.88%. The Potency in [15] is 10 µM (active); in assay [8] it was 17.4 µM (active); in assay [10], 27.5 µM (active); in assay [11] it was 0.601 µM (active).
For `NCCNC(=O)c1ccc(Cl)cn1`, the compound was classed as inactive in assay [1], in assay [3], in assay [5] and in assay [6]. Also, the Potency result in assay [2], in assay [4], in assay [7], in [14], in assay [15] and in assay [9] was “inactive” each time. In addition, the Potency result in assay [10], in assay [11] and in [12] was “inactive” throughout. Moreover, in assay [13], the max activation is -1.85%.
As to `FC(F)(F)C(F)(F)C(F)(F)C(F)(F)C(F)(F)C(F)(F)C(F)(F)C(F)(F)C(F)(F)C(F)(F)F`, the activation in [1] was 0.116% [at 5.23 µM]; in assay [7], -1.65% [at 8.39 µM]. The activity change, negative = cytotoxicity in assay [2] was 1.13% [at 8.39 µM]; in assay [4], 7.28% [at 8.39 µM]; in assay [6] it was 5.96% [at 8.39 µM]. In [3], the caspase activation was -0.76% [at 8.39 µM]. Further, the caspase-3/7 activation in assay [5] is -0.497% [at 8.39 µM]. Also, the activity change, negative = inhibition is -5% [at 10.5 µM] in assay [8]; -6.18% [at 10.5 µM] in assay [9]; -5.26% [at 10.5 µM] in assay [10]; -15.3% [at 10.5 µM] in assay [16]; 1.96% [at 6.97 µM] in assay [11]; -3.38% [at 10.5 µM] in assay [12].
Consider `O=C1OC(=O)c2cc([N+](=O)[O-])ccc21`, for which the compound was classed as inactive in [1], in assay [3], in assay [5] and in assay [6]. In addition, the Potency entry in assay [2], in assay [4], in [7], in assay [9], in assay [10] and in assay [11] was “inactive” in each case. In addition, the Potency result in assay [12] was “inactive”. For the same compound, in [8], the Potency is 35.5 µM (active).
As for `CC(O)CN(CCCN(C)C)CCCN(C)C` (stereo not drawn), the compound was classed as inactive in assay [1], in assay [3], in assay [5] and in [6]. Moreover, the Potency result in [2], in assay [4], in assay [7], in assay [8], in assay [9] and in assay [10] was “inactive” throughout. For the same compound, the Potency entry in [16], in [11] and in assay [12] was “inactive” throughout.
For `CCO[Si](C)(OCC)OCC`, the compound was classed as inactive in [1], in assay [3], in assay [5] and in assay [6]. Further, the Potency entry in assay [2], in assay [4], in assay [7], in assay [8], in [9] and in assay [10] was “inactive” in each case. Further, in assay [11], the Potency entry was “inactive”. In addition, the Potency in assay [12] was 28.3 µM (active).
As for `CN(C)CCn1nnnc1SCC1=C(C(=O)O)N2C(=O)[C@@H](NC(=O)Cc3csc(N)n3)[C@H]2SC1`, the call in assay [1], in assay [3], in assay [5] and in [6] was inactive. For the same compound, the Potency result in assay [2], in [4], in assay [7], in [14], in assay [15] and in assay [10] was “inactive” throughout. For the same compound, the Potency result in assay [11] and in assay [12] was “inactive” each time. Further, the max activation in [13] was 14.1%.
On to `O=C(O)c1ccc[n+]([O-])c1`, for which the call in assay [1], in [3], in assay [5] and in [6] was inactive. Also, the Potency entry in [2], in [4], in [7], in assay [14], in assay [15] and in [8] was “inactive” each time. The Potency result in [9], in assay [10], in assay [16], in [11] and in assay [12] was “inactive” in each case. In addition, the max activation in [13] was -2.52%.
